The other results are listed elsewhere or left out. Inconclusive results are not listed. Active and inactive are the calls of the source. The call rests on the fitted dose curve; in most records, active means well fitted inhibition curve with a large enough effect; inconclusive means small, poorly fitted or top-dose-only effect; inactive means no such curve, though single readings can be large or run the other way.

The experiment in a line: qHTS of pediatric cancer cell lines to identify multiple opportunities for drug repurposing: Orthogonal 3D viability screen for SJ-GBM2 cells. The settings on record: SJ-GBM2 3D spheroid viability, PI/Hoechst imaging, 72 h. The text has this:
Drug repurposing or repositioning has been offered as a strategy for drug development in oncology programs. This approach has special potential for childhood cancers and other rare or orphan diseases, where the expected return on new drug development has been a disincentive to pharmaceuticals. […] In this project we exploit the poly-pharmacology of drugs to discover new indications via phenotypic screening of a panel of 19 well-characterized cell lines derived from solid tumors seen in children and adolescents. The goal is to identify approved drugs with previously unrecognized anticancer properties that has the potential to reveal new mechanisms and biological processes involved in carcinogenesis or drug resistance. We employed a titration-based paradigm (quantitative high-throughput screening or qHTS), where all compounds were tested at multiple concentrations for their effect on cell viability. Concentration-response curves (CRCs) were derived directly from the primary screen, and both potency and efficacy values were used to identify compounds with robust bioactivity profiles. […] These two assays will be used to validate active compounds and assess the correlation of compound's potency in 2D vs 3D cultures on selected cell lines. Assay Submitter: Nathalia J. Martinez, National Center for Advancing Translational Sciences, National Institutes of Health, Rockville, MD, USA; email: natalia.martinez@nih.gov Shen, M et al. Quantitative high-throughput phenotypic screening of pediatric cancer cell lines identifies multiple opportunities for drug repurposing. Oncotarget 2017 Dec 19;9(4):4758-4772. PMID 29435139.
The cells were obtained from University of North Carolina (UNC), Pediatric Preclinical Testing Program (PPT), and Coriell Institute (CI). qHTS viability in 3D culture: Cells were assayed in phenol red-free growth media at a density of 1,000 cells/well, with the exception of Daoy, and SH-N-SH which were assayed at 1,500 cells/ well. Thirty muL of cells were dispensed into 384-well, ULA, round bottom plates (Corning) using a Multidrop dispenser. Plates were spun down at 1,000 rpm for 1 min and incubated at 37 degrees C, 5% CO2, under a humidified atmosphere for either 24 (Daoy) or 48 hours (all other cell lines) to allow spheroid formation. Ninety-two nanoliter of compounds and controls (neutral control DMSO or positive control bortezomib at final concentrations of 0.5 µM) were subsequently transferred via GNF Pintool. Plates were sealed using a breathable seal (Diversified Biotech, Dedham, MA) and incubated for 72 hours at 37 degrees C. Spheroid viability was first determined by high-content imaging using Hoechst 33342 and Propidium Iodide (PI, ThermoFisher Scientific), followed by addition of CellTiter-Glo 3D (Promega). Specifically, 3 µL/well of PBS containing a 1:500 dilution of both dyes was dispensed using Multidrop. Dyes were incubated for 1 hour before imaging using the Celigo Image Cytometer. Then, 20 µl of CellTiter-Glo 3D were added per well. Plates were incubated for 30 min at RT on a VWR microplate shaker (300 rpm) and analyzed for luminescence intensity using a ViewLux High-throughput CCD imager equipped with clear filters. Image analysis was done using the Celigo Tumorsphere 1+2+3 application software as previously described. Briefly, spheroids were first identified using bright-field image segmentation, and then the fluorescent intensities of PI and Hoechst 3342 were obtained using red (EX: 531/40 nm, EM: 629/53 nm) and blue (EX: 377/50 nm, EM: 470/22 nm) filters, respectively. The data were exported to Excel, and the average fluorescent intensities were used to calculate the ratio of PI over Hoechst, which was used to quantify viability. Percent activity based on neutral and positive control bortezomib was derived.
A general note: In qHTS, concentration-response curves come from the screen itself.
Regarding `CC[C@]1(O)C[C@@H]2CN(CCc3c([nH]c4ccccc34)[C@@](C(=O)OC)(c3cc4c(cc3OC)N(C)[C@H]3[C@@](O)(C(=O)OC)[C@H](OC(C)=O)[C@]5(CC)C=CCN6CC[C@]43[C@@H]65)C2)C1`, the Potency is 40.6 nM (active).
Consider `COc1c(C)c2c(c(O)c1C/C=C(\C)CCC(=O)O)C(=O)OC2`, for which the Potency was 722 nM (active).
Turning to `COC(=O)Nc1nc2ccc(Sc3ccccc3)cc2[nH]1`, the Potency is 574 nM (active).
For `CC(NCc1ccc2c(c1)nc(NC(=O)c1ccc(-c3cn[nH]c3)s1)n2CC(C)(C)O)C(C)(C)C` (stereo unspecified) the value was 162 nM (active).
The same measure for `CC1(C)O[C@@H]2C[C@@H]3[C@H]4C[C@@H](F)C5=CC(=O)C=C[C@]5(C)[C@@]4(F)[C@@H](O)C[C@]3(C)[C@]2(C(=O)CO)O1`: 574 nM (active); for `CC[C@H]1CN2CCc3cc(OC)c(OC)cc3[C@@H]2C[C@@H]1C[C@H]1NCCc2cc(OC)c(OC)cc21`: 72.2 nM (active).

These data come from PubChem BioAssay AID1347136 (National Center for Advancing Translational Sciences (NCATS), 2019).
